Laboratory results: PubChem BioAssay (Tox21)
Results filed as inconclusive are left out. Where a call stands in place of a potency, no number is given. Values without a mark were called inactive. Activity calls are given as the source filed them. Calls follow the shape of the full dose curve.

target: 5-hydroxytryptamine receptor 2A (Homo sapiens) (UniProt P28223); assay: 5-hydroxytryptamine receptor 2A (HTR2A) small molecule agonists, cell-based qHTS assay (AID 1963587); conditions: HTR2A-CHO cells, calcium flux fluorescence, agonist mode; series mostly up to 76.8 µM; also: nearly all actives have a fitted effect of over 30% in size
Text: National Center for Advancing Translational Sciences [NCATS]
Division of Preclinical Innovation [DPI]
U.S. Environmental Protection Agency [EPA]
National Institutes of Environmental Health Sciences [NIEHS]
National Toxicology Program [NTP]
U.S. Food and Drug Administration [FDA]
The HTR2A receptor is a subtype of the 5-HT2 receptor that belongs to the serotonin receptor family and is a G protein-coupled receptor (GPCR). The HTR2A-CHO cell line stably expressing human 5-hydroxytryptamine receptor 2A (HTR2A) can be used for screening agonists of interactions between 5-HT2 and its ligands. The HTR2A-CHO calcium flux assay is a homogeneous fluorescence-based assay for detecting the intracellular calcium level using FDSS kinetic plate reader system.
HTR2A-CHO cells were dispensed at 2000 cells/3uL/well in 1536-well black-clear bottom plates using a Multidrop Dispenser. After the assay plates were incubated at a 37 C/5% CO2 incubator for 18 h, 3 uL of Dye Loading Buffer was transferred to the assay plate by a Flying Reagent Dispenser. The assay plates were incubated at 37 C for 1h. For agonist mode, 23 nL of compounds dissolved in DMSO, positive controls or DMSO only was transferred to the assay plate by a pin tool. The fluorescence intensity in the plates was measured using FDSS 7000EX kinetic plate reader for 2 min at 1 sec intervals.
Potency is read from the fitted curve at half-maximal effect.

Chain of 5-hydroxytryptamine receptor 2A (Homo sapiens) (P28223 whole entry, looked up): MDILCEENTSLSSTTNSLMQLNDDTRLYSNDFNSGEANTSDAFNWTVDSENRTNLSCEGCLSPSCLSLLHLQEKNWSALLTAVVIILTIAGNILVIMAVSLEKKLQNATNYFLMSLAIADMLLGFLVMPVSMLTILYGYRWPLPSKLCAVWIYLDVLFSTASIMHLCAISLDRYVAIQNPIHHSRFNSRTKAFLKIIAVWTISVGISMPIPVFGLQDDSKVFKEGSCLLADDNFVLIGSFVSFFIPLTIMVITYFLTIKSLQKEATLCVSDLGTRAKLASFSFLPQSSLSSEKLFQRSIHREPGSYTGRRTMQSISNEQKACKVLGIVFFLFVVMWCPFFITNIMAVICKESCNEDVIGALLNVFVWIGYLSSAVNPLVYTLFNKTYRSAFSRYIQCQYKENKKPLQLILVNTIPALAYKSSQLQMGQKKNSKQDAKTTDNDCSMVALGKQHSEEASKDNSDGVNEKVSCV

SMILES | Potency | activation
O=CN1CCCCC1 | inactive | 
Nc1cc(S(=O)(=O)O)ccc1O | inactive | 
CCCc1ncc(C(=O)O)s1 | inactive | 
CCCCCCCCCCCCOC(=O)c1ccc(O)cc1 | inactive | 
C=C(C)C(=O)OCCN(CC)CC | inactive | 
C=CC(=O)OCC(Br)CBr (stereo not given) | inactive | 
CN(C)CCC=C1c2ccccc2C=Cc2ccccc21 | inactive | 
OCC(O)[C@@H](O)[C@H](O)[C@H](O)CO[C@H]1O[C@H](CO)[C@@H](O)[C@H](O)[C@H]1O (stereo not given in full) | inactive | 
CC(=O)NO | inactive | 
N[C@H]1CN(c2c(F)cc3c(=O)c(C(=O)O)cn(C4C[C@H]4F)c3c2Cl)CC12CC2 (stereo not given in full) | inactive | 
OC1CCCc2ccccc21 (stereo not given) | inactive | 
CN(C)c1ccc(C(c2ccccc2)c2ccc(N(C)C)cc2)cc1 | inactive | 
CCCCCCCCCCCCC | inactive | 
CCc1nccnc1C | inactive | 
C=CC/C=C/C/C=C/C/C=C/C | inactive | 
Cc1c(Cl)cccc1Nc1ccccc1C(=O)O | inactive | 
C=CC(OCC)OCC | inactive | 
CCCCOCCOC(=O)COc1ccc(Cl)cc1Cl | inactive | 
CN(C)C(=O)CNC(=O)Cc1ccccc1 | inactive | 
c1ccc(CN(CC2=NCCN2)c2ccccc2)cc1 | inactive | 

SMILES | Potency | activation
C=C(C)C(=O)OCCOCC | inactive | 
CCCCCCCCC1CO1 (stereo not given) | inactive | 
CCN(CCCCOC(=O)c1ccc(OC)c(OC)c1)C(C)Cc1ccc(OC)cc1 (stereo not given) | 12 µM (active) | 
NC(=O)c1ccccc1[N+](=O)[O-] | inactive | 
CCCCCCCCCCCCCCCCCCOCCO |  | -2.03% [at 15.9 µM]
CCOC(=O)C(=O)CCCCCCl | inactive | 
CC(=O)OC(C)(C)C | inactive | 
CCCCCCCC/C=C\CCCCCCCC(=O)OC[C@@H](O)[C@H]1OC[C@H](O)[C@H]1O | inactive | 
CCCCCCOC(=O)CCCCC | inactive | 
Cc1ccccc1C(=O)O | inactive | 
CCC1C(=O)OCC1Cc1cncn1C (stereo not given) | inactive | 
O=C1CCC(C2CCCCC2)CC1 | inactive | 
Nc1ncnc2c1ncn2[C@H]1CC[C@@H](CO)O1 | inactive | 
Nc1cc([N+](=O)[O-])cc(Cl)c1O | inactive | 
Cc1occc(=O)c1OC(=O)C(C)C | inactive | 
CCN1CCCC1CNC(=O)c1cc(S(=O)(=O)CC)c(N)cc1OC (stereo not given) | inactive | 
CCCCc1ccc(N)cc1 | inactive | 
CC1=C(C)C(=O)C(C(CCCCCC(=O)O)c2ccccc2)=C(C)C1=O (stereo not given) | inactive | 
CNC(=O)c1ccccc1Sc1ccc2c(/C=C/c3ccccn3)n[nH]c2c1 | inactive | 
O=C(O)c1cccc(C(=O)O)n1 | inactive | 
